TrxR1 substrate: rat thioredoxin reductase 1 substrate activity. Potency, µM (top dose mostly 114 µM), without a hit: top-dose activity change, negative = substrate turnover. purified TrxR1 substrate turnover, NADPH consumption readout. actives 0.01% (n = 390,000). O89049; note: potency is the fitted concentration of half-maximal effect; nearly all actives have a fitted effect of over 50% in size
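Rat TrxR1, dispensed at 90 nM, was prereduced with 400 uM NADPH (final) for 5 min at ~22 deg C, then incubated with compound 15 min before 400 uM selenite. A first-read NADPH fluorescence drop versus no-compound background flagged substrates.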
GALK inh: galactokinase (human) inhibition; AID 1868; Purified GALK, Kinase-Glo residual ATP luminescence; actives 0.007% (n = 270,000); Potency, µM (series often up to 57.5 µM), for inactives: at the highest dose activity change, negative = inhibition, most hits filed as inhibitors; note: potency is the fitted concentration of half-maximal effect
Target sequence (P51570 whole entry, looked up): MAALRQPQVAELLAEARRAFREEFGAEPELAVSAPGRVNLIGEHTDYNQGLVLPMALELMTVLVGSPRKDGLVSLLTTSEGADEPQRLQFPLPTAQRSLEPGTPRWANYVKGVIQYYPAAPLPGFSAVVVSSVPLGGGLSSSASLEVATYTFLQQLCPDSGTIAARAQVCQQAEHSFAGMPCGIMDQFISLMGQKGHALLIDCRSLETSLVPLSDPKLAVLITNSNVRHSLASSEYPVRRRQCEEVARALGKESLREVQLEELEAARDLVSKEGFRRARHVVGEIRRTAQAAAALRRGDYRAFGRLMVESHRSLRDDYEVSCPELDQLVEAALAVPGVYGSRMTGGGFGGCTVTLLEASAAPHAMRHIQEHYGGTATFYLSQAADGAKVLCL
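The enzyme phosphorylates galactose (100 uM) using ATP (35 uM); inhibition is detected as higher residual ATP, quantified by bioluminescence after 1 h reaction at room temperature, pH 8.0.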
rTrxR1 inhibitor: rat TrxR1 inhibition; Potency, µM (highest dose often 114 µM), inactives show at the highest dose activity change, negative = inhibition, hits mostly inhibitors; actives 1% (n = 390,000); recombinant rTrxR1, NADPH fluorescence consumption, selenite substrate; O89049; note: potency is the fitted concentration of half-maximal effect; nearly all actives have a fitted effect of over 65% in size
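Rat TrxR1 (90 nM in the dispensed reagent) was pre-reduced with 400 uM NADPH for 5 min at room temperature, then incubated with compound for 15 min. After 400 uM selenite was added, NADPH fluorescence (Ex 340/Em 450 nm) was followed for 8 min.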
PI4K2A inh: PI4K2A (human) kinase inhibition | Q9BTU6 | purified PI4K2A, ADP-Glo luminescence, 1 h; active compounds read low | activity change, negative = inhibition, % at 76.9 µM | actives 0.13% (n = 420,000) | AID 1346378; in the data active = activity change below about -50%; inconclusive = mostly about -30% to -49%;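 note: -100% = wells without enzyme as full effect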
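PI4K2A activity was measured by ADP-Glo luminescence: enzyme (4 ug/mL stock) and phosphatidylinositol (1.2 mM stock) in Tris pH 7.5/MgCl2/EGTA/Triton X-100 buffer were reacted with ATP (300 microM stock) for one hour at ambient temperature.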
LDHA inh: inhibitors of human lactate dehydrogenase A. activity change, % (values are at about 110 or 230 µM). P00338. AID 1347041. purified LDHA, NADH/diaphorase-resazurin fluorescence; active compounds read low. actives 0.15% (n = 480,000); in the data active = activity change below about -30%; inconclusive = mostly about -25% to -30%;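 note: plate controls were DMSO wells for no effect and wells without enzyme for full effect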
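Resorufin fluorescence (ex540/em590), read at 0 and 20 min after diaphorase/resazurin addition, reports the NADH left after a 5 min room-temperature reaction of 2 nM human LDH5 with 0.06 mM NADH and 0.2 mM pyruvate.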
Integrin act MD: activates integrin-mediated alleviation for muscular dystrophy | alpha7betagal myoblasts, beta-gal FDG fluorescence, 48 h | actives 0.064% (n = 350,000) | Potency, µM (highest dose often 38.3 µM), without a hit: at the highest dose activation, hits mostly activators;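 note: potency is the fitted concentration of half-maximal effect; 100% = response of the positive control SU9516; nearly all actives have a fitted effect of over 60% in size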
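Alpha7betagal+/- myoblasts (passage 13) were plated 16-24 hr, then exposed to compounds (1:260 dilution of DMSO stock) for 48 hours at 37C. After MPER lysis, β-galactosidase reporter activity was read as FDG fluorescence (ex 480/em 540) after 30 minutes.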
Starred values were filed as active, the others as inactive; [ ] = another dose, or the depositor's remark. Hits are enriched below; roughly 1.1% of the tested compounds scored in any of these assays. Unless noted, calls come from the whole dose curve; as a rule, active = well fitted curve in the direction sought with a large enough effect; inconclusive = small, poorly fitted or top-dose-only effect, or another doubt; inactive = no such curve, though single readings can be large; an effect the other way counts as inactive or inconclusive. Unless noted, % is set by controls: 0 for no effect and ±100 for the full control effect.

What do the screens show for `CN(C)C(=O)CCc1c(-c2ccc(F)cc2)[nH]c2ccccc12`?
LDHA inh: -5

What do the screens show for `O=C(C[n+]1cccc2ccccc21)c1ccc(F)cc1`?
TrxR1 substrate: 17%; rTrxR1 inhibitor: 7%

Results for O=C(CCCN1CCOCC1)c1ccc2c(c1)OCCO2 ?
TrxR1 substrate: 10%; GALK inh: 5%; rTrxR1 inhibitor: 8%; PI4K2A inh: -3; LDHA inh: -2; Integrin act MD: -4%

What do the screens show for `COC1=C2C[C@H](C)C[C@H](OC)[C@@H](O)[C@@H](C)C=C(C)[C@H](OC(N)=O)[C@@H](OC)C=CC=C(C)C(=O)NC(=CC1=O)C2=O`?
TrxR1 substrate: -1%; rTrxR1 inhibitor: 50µM*; LDHA inh: 18

What do the screens show for `COc1cccc(N(CC(=O)NCCSCc2ccco2)S(=O)(=O)c2ccccc2)c1`?
TrxR1 substrate: 2%; GALK inh: 4%; rTrxR1 inhibitor: 8%; PI4K2A inh: 0; LDHA inh: -2; Integrin act MD: 7%

What do the screens show for `O=C(NC(=S)Nc1cccnc1)c1ccccc1`?
TrxR1 substrate: -18%[57.1 µM]; GALK inh: 1%; rTrxR1 inhibitor: -60%; PI4K2A inh: -4; LDHA inh: 0; Integrin act MD: 24%

What do the screens show for `Cn1nc(C(=O)OCC(=O)c2ccc(OC(F)F)cc2)c2ccccc2c1=O`?
LDHA inh: 1

How did O=C(O)c1ccc(-n2cccn2)c([N+](=O)[O-])c1 do in these assays?
TrxR1 substrate: -13%; GALK inh: 5%; rTrxR1 inhibitor: 56µM*; PI4K2A inh: 1; LDHA inh: -12; Integrin act MD: 24%

How did CN(C)c1cccc2c(C=C(C#N)C#N)ccc(N(C)C)c12 do in these assays?
TrxR1 substrate: -11%; GALK inh: 2%; rTrxR1 inhibitor: 25µM*; PI4K2A inh: 2; LDHA inh: 5; Integrin act MD: 13%

How did CS(=O)(=O)Cc1cccc(C(=O)NN(c2ccccc2)c2ccccc2)c1 do in these assays?
TrxR1 substrate: 0%[57.1 µM]; GALK inh: -3%; rTrxR1 inhibitor: -6%[57.1 µM]; PI4K2A inh: 2; LDHA inh: -3; Integrin act MD: 13µM*

What do the screens show for `COc1ccc(C=C(C(C)=O)C(C)=O)cc1OC`?
TrxR1 substrate: -17%; GALK inh: 1%; rTrxR1 inhibitor: 45µM*; PI4K2A inh: -6; LDHA inh: -2; Integrin act MD: -18%

Results for Cc1cc(C(=O)OCC(=O)NC2(C#N)CCCCC2)c2ccccc2n1 ?
LDHA inh: 1

How did Cc1ccccc1OCCN(C)C(=O)c1cc(C2CC2)nc2ccccc12 do in these assays?
LDHA inh: 0

What do the screens show for `O=C(CN1CCN(C(=O)c2ccco2)CC1)Nc1ccccc1`?
TrxR1 substrate: 7%; GALK inh: -1%; rTrxR1 inhibitor: 19%; PI4K2A inh: 4; LDHA inh: -4; Integrin act MD: 13%

Results for C=CCC1NS(=O)(=O)OCC1NC(=O)OCC(Cl)(Cl)Cl (stereo unspecified) ?
TrxR1 substrate: 3%[57.1 µM]; rTrxR1 inhibitor: 10%[57.1 µM]; PI4K2A inh: -1; LDHA inh: -3; Integrin act MD: -16%

What do the screens show for `COCC(=O)Nc1nc2n(n1)C(c1ccc(Cl)cc1)CC(c1ccc(OC)cc1)N2` (stereo unspecified)?
TrxR1 substrate: 27%[57.1 µM]; GALK inh: 1%; rTrxR1 inhibitor: 18µM*; PI4K2A inh: 4; LDHA inh: 0; Integrin act MD: -24%

What do the screens show for `COc1ccc(C(=O)c2c(N)c(C#N)c3n2CCC3)cc1`?
LDHA inh: 6

Results for CCS(=O)(=O)c1ncc(Cl)c(C(=O)N(Cc2ccccc2)c2ccc(OC)cc2)n1 ?
TrxR1 substrate: 4%; rTrxR1 inhibitor: 3.5µM*; PI4K2A inh: 1; LDHA inh: -7

How did Cc1ccsc1C(=O)OCC(=O)NC1CCS(=O)(=O)C1 (stereo unspecified) do in these assays?
TrxR1 substrate: 1%; GALK inh: -1%; rTrxR1 inhibitor: 13%; PI4K2A inh: -3; LDHA inh: -5; Integrin act MD: -12%

What do the screens show for `Cn1c(=O)c(C(=O)CCl)c(N)n(CC2CC2)c1=O`?
TrxR1 substrate: -6%[57.1 µM]; rTrxR1 inhibitor: 14µM*; PI4K2A inh: -6; LDHA inh: -1; Integrin act MD: 11%

How did C[C@H](NC(=O)OC(C)(C)C)c1nnc(SCc2c(F)cccc2Cl)o1 do in these assays?
TrxR1 substrate: -1%; rTrxR1 inhibitor: 39%[11.4 µM]; PI4K2A inh: -2; LDHA inh: -1

Results for COc1ccc(CNC(=O)COc2ccc3c(=O)c(Oc4ccc(F)cc4)coc3c2)cc1 ?
LDHA inh: -2

What do the screens show for `COc1ccc(Cl)cc1NC(=O)CC(=O)Nc1cc(Cl)ccc1OC`?
TrxR1 substrate: 4%[57.1 µM]; GALK inh: -3%; rTrxR1 inhibitor: 29%[57.1 µM]; PI4K2A inh: 5; LDHA inh: -4; Integrin act MD: 14µM*

How did Cc1ccc(C2=NN(C(=O)CCl)C(c3cccs3)C2)o1 (stereo unspecified) do in these assays?
TrxR1 substrate: 0%[57.1 µM]; GALK inh: 1%; rTrxR1 inhibitor: 10µM*; PI4K2A inh: 3; LDHA inh: 0; Integrin act MD: -40%

Results for O=C(NCCc1cccs1)C1CCN(c2ccc(C(F)(F)F)cn2)CC1 ?
LDHA inh: -31*

What do the screens show for `Cc1nc(CNC(=O)CC2C(=O)NCCN2Cc2ccoc2)nc2c1CCCC2` (stereo unspecified)?
TrxR1 substrate: 5%; GALK inh: 4%; rTrxR1 inhibitor: 50µM*; PI4K2A inh: 2; LDHA inh: -1; Integrin act MD: -48%

Results for CCC(=O)N1N=C(c2ccccc2NS(=O)(=O)CC)CC1c1ccco1 (stereo unspecified) ?
LDHA inh: -1

What do the screens show for `Cc1cc(C)c(NC(=O)CN(C)CC(=O)NC(=O)NCc2ccccc2)c(C)c1`?
LDHA inh: -2

How did O=C(Nc1nc2c(F)cc(F)cc2s1)C1CC(=O)N(Cc2ccco2)C1 (stereo unspecified) do in these assays?
TrxR1 substrate: 6%; GALK inh: -16%; rTrxR1 inhibitor: 50µM*; PI4K2A inh: -8; LDHA inh: -3; Integrin act MD: 7%

Bioassay records deposited in PubChem by National Center for Advancing Translational Sciences (NCATS).
